High-throughput results from PubChem BioAssay.
In the library only some 2.1% were active in any assay of this set; here they are far more common.
APP 5UTR inh – APP translation inhibition | 190,000 compounds, 0.82% hits | SH-SY5Y APP 5'UTR-luciferase reporter, luminescence | inhibition, % at 2 µM | AID 1285;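 active means inhibition above a set limit, derived from the sample mean plus 3 SD, cut at about 45% in these data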
BaF3 tox – parental Ba/F3 viability inhibition as JAK2V617F counter-screen; CellTiter-Glo ATP luminescence; inhibition, % at 5.6 µM; 220,000 compounds, 1.1% hits;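 active means inhibition above a per-campaign cutoff, the mean inhibition of all tested compounds plus 3 SD, cut at about 27% in these data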
aSyn UTR inh – MLPCN primary screen, SNCA 5' untranslated region; inhibition, % (tested at 7.5 µM); alpha-synuclein 5'UTR reporter, inhibitor activity; 300,000 compounds, 0.82% hits; in the data active means inhibition above about 60%;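 further: H4 neuroglioblastoma cells stably carrying SNCA 5'UTR luciferase fusion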
KLF5 inhibitor – suppresses KLF5 promoter-driven expression; DLD-1 KLF5 promoter-luciferase reporter, luminescence; inhibition, % at 5 µM; 290,000 compounds, 0.23% hits;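 active means inhibition above a per-plate limit of that plate's mean compound inhibition plus 3 SD, cut at about 60% in these data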;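 further: higher means less KLF5 promoter-driven luciferase light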
Ba/F3 V617F tox – loss of viability in JAK2V617F-driven Ba/F3 cells; inhibition, % at 5.6 µM; 220,000 compounds, 1.1% hits; Ba/F3 EpoR-JAK2V617F viability, ATP luminescence;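 active means inhibition above the campaign mean plus 3 SD over all tested compounds, cut at about 24% in these data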;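 further: cytokine-independent growth of Ba/F3 cells driven by EpoR plus mutant JAK2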
IEC-6 tox – IEC-6 cytotoxicity, counter-screen for KLF5 inhibitors; luminescence viability; 290,000 compounds, 0.78% hits; inhibition, % at 5 µM; AID 1825; in the data active means inhibition above about 22%
Hits are given with their value; 0 = inactive; - = no result given.

SMILES	APP 5UTR inh	BaF3 tox	aSyn UTR inh	KLF5 inhibitor	Ba/F3 V617F tox	IEC-6 tox
CC(OC(=O)c1cc(=O)[nH]c2ccccc12)C(=O)NCc1ccccc1 (stereo unspecified)	-	-	0	-	-	-
CCOC(=O)c1[nH]ncc1CN1CCC(Cc2cccc(OC)c2)(C(=O)OCC)CC1	-	0	0	0	0	0
Nc1ncnc2c1ncn2[C@@H]1O[C@H](CO)C[C@@H]1O	-	0	0	0	0	66
Cn1c(=O)c2c(ncn2CC(=O)N2CCc3ccccc3C2)n(C)c1=O	54.1	0	0	0	0	0
CCCc1cc(=O)oc2cc(OCC(=O)NCCCN3CCCC3=O)ccc12	-	-	0	0	-	0
COc1ccc(-n2nc(C(=O)NCC(=O)NCCN(C)C)c3ccccc3c2=O)cc1	-	-	0	0	-	0
Cc1c(NC(=O)CSc2nnc3c4ccccc4n(CCc4ccccc4)c3n2)c(=O)n(-c2ccccc2)n1C	0	0	0	0	0	60
Cc1cccc(COC(=O)Nc2ccc(NC(=O)c3ccccc3Cl)cc2)c1	-	-	0	0	-	0
CC(NC(=O)Cn1c(NCCO)nc2ccccc21)C1CC2CCC1C2 (stereo unspecified)	0	0	0	0	0	0
Cc1cccc(N2CCC(N3CCN(C4CCCCC4)C(CCO)C3)CC2)c1C (stereo unspecified)	0	0	0	0	0	0
Cc1ccc(Cl)c(NC(=O)COC(=O)c2ccccc2C(=O)c2ccc(Cl)c([N+](=O)[O-])c2)c1Cl	52	0	0	0	0	0
O=S(=O)(Nc1ccc(N2CCOCC2)cc1)c1ccc(F)cc1	0	90	0	0	0	0
COc1ccc(-n2c(C)cc(C3=NNC(=NC4CC4)SC3)c2C)cc1	0	0	-	0	0	0
COc1cccc(/C=N/Nc2cc(-n3nc(C)cc3-c3ccccc3)ncn2)c1O	70.8	0	110.2	0	0	0
Cc1cc(C)c2c(c1)/C(=N/NS(=O)(=O)c1ccc(Br)cc1)CCC2	81	0	0	0	0	0
CCN(c1ccc(NC(=O)c2ccc(Cl)nc2)cc1)C(C)C	60	69	0	0	77	69
N=c1c2c(n(Cc3ccc(F)cc3)c3c1CCC3)CCCC2	0	56.6	0	0	54.8	0
O=[N+]([O-])c1ccc(Nc2ccccn2)c([N+](=O)[O-])c1	0	49.0	0	0	29.2	0
Nc1nn(-c2ccccc2)c(N)c1N=Nc1ccc2c(c1)OCO2	0	64.4	0	0	77.6	57.9
CCOC(=O)C1CCN(C(=O)c2cccnc2Oc2ccccc2)CC1	-	0	0	0	0	0
CC(=O)c1cccc(NC(=O)CN2C(=O)COc3ccc(S(=O)(=O)N4CCOCC4)cc32)c1	-	-	73.0	0	-	0
COc1ccccc1NC(=O)NC1CCCCCCC1	-	-	-	0	-	0
CCOC(=O)C1=C(c2ccccc2)ON(C)C1c1ccccc1 (stereo unspecified)	0	39	0	0	26	0
Cc1ccc(S(=O)(=O)N2CCNC(=O)CC2)cc1	0	0	-	0	0	0
COc1nc(-c2ccccc2)cc(-c2ccc3c(c2)OCO3)c1C#N	-	0	64.4	0	0	0
SMILES	APP 5UTR inh	BaF3 tox	aSyn UTR inh	KLF5 inhibitor	Ba/F3 V617F tox	IEC-6 tox
CN(C)c1ccc(/C=C/c2cc[n+]([O-])cc2)cc1	0	0	0	0	0	0
COc1cc(CCC(=O)OCC(=O)Nc2ccc(F)c(F)c2)cc(OC)c1OC	-	-	0	0	-	0
O=C(NCCN1CCOCC1)C1CCCN(S(=O)(=O)c2ccc(F)cc2)C1 (stereo unspecified)	-	-	0	0	-	0
Cc1ccccc1CSCCNC(=O)Nc1ccccc1	0	0	0	0	0	0
CC(C)(C)c1ccc(CN2C3=NCCCN3c3ccccc32)cc1	0	45.8	0	0	45.8	0
CC(=O)OCCCNc1cc(Sc2ccc(Cl)cc2)c2nonc2c1[N+](=O)[O-]	51	0	0	0	0	0
O=C(O)CCCCCNS(=O)(=O)c1cccc2c1C(=O)c1ccccc1C2=O	0	0	0	0	0	25.9
O=c1ccc(C(F)(F)F)cn1Cc1cc(=O)n2ccsc2n1	0	0	0	0	0	0
COc1ccc(Cn2c(-c3ccc(Br)cc3)c[n+]3ccccc23)cc1	0	63.9	0	0	72.0	0
Cc1ccc(C(=O)N[C@@H](Cc2ccccc2)C(=O)N2CCC3(CC2)NCCc2[nH]cnc23)cc1C	-	-	0	0	-	0
Cc1cccc(C)c1NC(=O)Cn1cnc2c(=O)n(C)c(=O)n(C)c21	0	0	0	0	0	0
CNS(=O)(=O)c1cccc(C(=O)Nc2cccnc2)c1	0	0	0	0	0	0
